Laboratory results taken from PubChem BioAssay (NCI).
This is part of a sample that, as a whole, favours compounds with a hit. Of some 79,000 tested, about 15% had one in any assay. No stated cut-off is given here; in the data, active means growth inhibition above about 70%; inactive means the rest.

Assays:
[1] = NCI Yeast Anticancer Drug Screen. Data for the rad50 strain (AID 155);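 further: 0% = growth of vehicle-only cultures of the same strain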; settings: S. cerevisiae rad50 strain growth inhibition; at 50.0 µM; hits give high values
In short: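 A DNA repair-deficient yeast mutant serves as the test organism; compound-induced growth inhibition is calculated against vehicle-treated cells.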

[2] = NCI Yeast Anticancer Drug Screen. Data for the mec2-1 strain (AID 157); settings: S. cerevisiae mec2-1 strain, at 50.0 µM, hits give high values
In short: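 Growth inhibition is read against vehicle-treated controls after compound exposure of the mec2-1 yeast strain, which is defective in DNA damage repair or cell cycle control.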

[3] = NCI Yeast Anticancer Drug Screen. Data for the sgs1 mgt1 strain (AID 161);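 further: 0% = growth of cultures given vehicle only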; settings: S. cerevisiae sgs1 mgt1 strain, at 50.0 µM, hits give high values
In short: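 Compounds are added to genetically altered yeast, and growth is compared with cultures given vehicle alone to give percent inhibition.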

[4] = NCI Yeast Anticancer Drug Screen. Data for the cln2 rad14 strain (AID 165);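 further: 0% = growth equal to vehicle treated cultures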; settings: S. cerevisiae cln2 rad14 strain, at 50.0 µM, hits give high values
In short: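 Growth inhibition, relative to vehicle-treated controls, is the read-out. The test organism is a yeast strain with defined genetic alterations, cln2 rad14.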

[5] = NCI Yeast Anticancer Drug Screen. Data for the bub3 strain (AID 167); settings: S. cerevisiae bub3 mutant strain, at 50.0 µM, hits give high values
In short: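 Inhibition values come from growth of compound-treated mutant yeast normalised to vehicle-treated controls.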

[6] = NCI Yeast Anticancer Drug Screen. Data for the mlh1 rad18 strain (AID 175); settings: S. cerevisiae mlh1 rad18 strain growth inhibition; at 50.0 µM; hits give high values
In short: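 Cells of a genetically altered yeast strain, deficient in DNA damage repair, were treated with compound. Their growth was then compared with that of vehicle-treated cultures to give inhibition.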

Measured: growth inhibition

OC(c1ccccc1)(c1ccccc1)C(O)(c1ccccc1)c1ccccc1
inactive: [1] 4.3% | [2] 6.25% | [3] 19.5% | [4] -16.2% | [5] -3.35% | [6] 33.4%

CCOC(=O)c1nc2ccc(C(F)(F)F)cc2nc1NCc1ccc(OC)c(OC)c1
inactive: [1] 5.7% | [2] 6.65% | [3] -28% | [4] -13.1% | [5] -23.5% | [6] -24.8%

C/C=C/C(=O)Oc1ccccc1/C=C/C(=O)CCCCCC
inactive: [1] 15.2% | [2] 11.1% | [3] 23.6% | [4] 8.25% | [5] 10.9% | [6] 10.9%

COC(=O)OC(C#N)c1cccc([N+](=O)[O-])c1 (stereo not given)
inactive: [1] 15.8% | [2] 8.8% | [3] 6.2% | [4] -13.7% | [5] -3.9% | [6] 9%

Cc1cc(N2CCCCC2)nc(N2CCCCC2)c1C#N
inactive: [1] -4.2% | [2] -20.2% | [3] 27.7% | [4] 14.6% | [5] 35.9% | [6] 13.8%

CN(C)c1ccc(C(c2cc3c(cc2O)OCO3)N2CCN(C(c3ccc(N(C)C)cc3)c3cc4c(cc3O)OCO4)CC2)cc1 (stereo not given)
inactive: [1] 39.8% | [2] 31.4% | [3] 28.9% | [4] 9.3% | [5] 13.8% | [6] 36.5%

COc1ccccc1C1CC(c2ccccc2)=Nc2ccccc2S1 (stereo not given)
inactive: [1] -3.95% | [2] -45.2% | [3] 1.25% | [4] 5.95% | [5] -30.8% | [6] -1.05%

CCCCCC(N)C(=O)O (stereo not given)
inactive: [1] 1.7% | [2] 6% | [3] -14.5% | [4] -22.1% | [5] -2.35% | [6] -17.9%

CCOC(=O)c1c(C)c(=O)cnc2c(C#N)cnn12
inactive: [1] -4.55% | [2] -6.75% | [3] -6.8% | [4] -33.2% | [5] -1.4% | [6] -8.35%

Nc1[nH]nc2nc3n(c(=O)c12)CCCCC3
inactive: [1] 7.1% | [2] 19.7% | [3] 5.6% | [4] 5.55% | [5] -5.75% | [6] -4.15%

O=C(Oc1c(Cl)c(Cl)c(Cl)c(Cl)c1Cl)c1ccc([N+](=O)[O-])cc1
inactive: [1] -27.6% | [2] -1.55% | [3] -26.6% | [4] -49% | [5] 3.9% | [6] -9.25%

Clc1ncnc2c1cnn2-c1ccccc1
inactive: [1] -4.05% | [2] -8.55% | [3] 1.05% | [4] -30.9% | [5] -2.55% | [6] -6.1%

CC(=O)Nc1ccc(S(=O)(=O)N=S(c2ccccc2)c2ccccc2)cc1
inactive: [1] 14.7% | [2] 3.05% | [3] 8.45% | [4] 10.8% | [5] -7.2% | [6] -0.25%

OC(CNc1ccccn1)c1ccccc1 (stereo not given)
inactive: [1] -3.9% | [2] -44.6% | [3] -35.6% | [4] 29.2% | [5] -33.8% | [6] 16.2%

NCCN1C(=O)c2ccccc2C1(O)c1ccc(Cl)cc1 (stereo not given)
inactive: [1] -6.25% | [2] -35.4% | [3] -7% | [4] -4.6% | [5] -14.9% | [6] -0.65%

Cc1c(CN2CCOCC2)c(CN2CCOCC2)c(C)n1-c1ccc(Cl)cn1
inactive: [1] -31.1% | [2] 7.9% | [3] -23.1% | [4] -6.85% | [5] -15.7% | [6] 7.55%

CC(C)CCCC(C)C1CCC2C3CC=C4CC(OP(=O)(N5CC5)N5CC5)CCC4(C)C3CCC12C (stereo not given)
inactive: [1] 26.8% | [2] 1.4% | [3] 11.4% | [4] 19.3% | [5] -4.1% | [6] 12.2%

CCSc1nc(C)nc2c1cnn2-c1ccccc1
inactive: [1] -0.1% | [2] -6.7% | [3] -2.65% | [4] -35.6% | [5] -13.8% | [6] 1.95%

CCCCc1ccc2nc3cc4ccccc4cc3nc2c1
inactive: [1] 12.8% | [2] 51.1% | [3] 32.6% | [4] -16% | [5] 20.6% | [6] 7.6%

CC1(C)C=C(O)C=C(O)C1
inactive: [1] 14.2% | [2] 2.8% | [3] 17.4% | [4] -2.25% | [5] 6.55% | [6] 2.5%
